# Legend:
# Experiment in all cases: DAPPL (digital affinity profiling via proximity ligation, sequencing); 10 mM Tris-HCl pH 7.5, 50 mM NaCl, 1 mM DTT, 4% glycerol, room temperature, 30 min; GST-TFs on glutathione beads, 16-mer random dsDNA library, 0.1% formaldehyde crosslink after washing; high values mean tight binding
# FLI1 = biological target: T1, FLI1 (Homo sapiens, UniProt Q01543 1-452); settings: protein: recombinant; tags: N-terminal GST; dsDNA, one strand shown
# T1 sequence: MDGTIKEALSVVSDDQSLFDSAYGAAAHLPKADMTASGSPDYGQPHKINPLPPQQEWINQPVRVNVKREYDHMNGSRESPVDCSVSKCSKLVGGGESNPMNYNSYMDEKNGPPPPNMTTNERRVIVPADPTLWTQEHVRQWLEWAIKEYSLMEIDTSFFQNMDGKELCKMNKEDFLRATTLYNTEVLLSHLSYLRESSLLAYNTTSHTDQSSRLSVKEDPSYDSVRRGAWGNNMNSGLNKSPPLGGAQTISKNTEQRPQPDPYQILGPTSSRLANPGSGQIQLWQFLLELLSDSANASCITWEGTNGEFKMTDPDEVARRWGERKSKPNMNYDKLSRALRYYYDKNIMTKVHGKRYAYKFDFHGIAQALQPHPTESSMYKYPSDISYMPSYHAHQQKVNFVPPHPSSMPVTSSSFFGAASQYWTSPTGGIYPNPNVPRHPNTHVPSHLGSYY
# In short: (§1)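 Human transcription factors fused to GST were expressed in yeast, captured on glutathione beads, given DNA barcodes and pooled with a GST-only negative control. Pools were incubated with 200 nmole of a 16-mer random double-stranded DNA library in Tris/NaCl/DTT/glycerol buffer at room temperature for 30 min. They were then washed, crosslinked with 0.1% formaldehyde, proximity-ligated (BsaI/T4 ligase, 1 h, 37 °C), PCR-amplified and sequenced on an Illumina NextSeq500. Binding signal is each 6-mer's read frequency for a factor divided by its frequency for the GST control.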
# ELK1 = biological target: T2, ELK1 (Homo sapiens, UniProt P19419 1-428); settings: protein: recombinant; tags: N-terminal GST; dsDNA, one strand shown
# T2 sequence: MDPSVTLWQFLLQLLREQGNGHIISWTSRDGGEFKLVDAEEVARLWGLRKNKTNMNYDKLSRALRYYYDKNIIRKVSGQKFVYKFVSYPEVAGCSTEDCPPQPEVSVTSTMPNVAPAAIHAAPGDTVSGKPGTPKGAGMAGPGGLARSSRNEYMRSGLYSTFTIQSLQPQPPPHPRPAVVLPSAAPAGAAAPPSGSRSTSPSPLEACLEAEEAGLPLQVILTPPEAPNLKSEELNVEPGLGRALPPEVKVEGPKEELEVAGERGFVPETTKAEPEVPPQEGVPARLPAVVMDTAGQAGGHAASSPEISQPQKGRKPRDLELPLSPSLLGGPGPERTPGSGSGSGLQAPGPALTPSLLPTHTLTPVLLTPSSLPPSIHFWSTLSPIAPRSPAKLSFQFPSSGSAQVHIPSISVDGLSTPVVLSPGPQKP
# In short: as §1
# GABPA = biological target: T3, GABPA (Homo sapiens, UniProt Q06546 1-454); settings: protein: recombinant; tags: N-terminal GST; dsDNA, one strand shown
# T3 sequence: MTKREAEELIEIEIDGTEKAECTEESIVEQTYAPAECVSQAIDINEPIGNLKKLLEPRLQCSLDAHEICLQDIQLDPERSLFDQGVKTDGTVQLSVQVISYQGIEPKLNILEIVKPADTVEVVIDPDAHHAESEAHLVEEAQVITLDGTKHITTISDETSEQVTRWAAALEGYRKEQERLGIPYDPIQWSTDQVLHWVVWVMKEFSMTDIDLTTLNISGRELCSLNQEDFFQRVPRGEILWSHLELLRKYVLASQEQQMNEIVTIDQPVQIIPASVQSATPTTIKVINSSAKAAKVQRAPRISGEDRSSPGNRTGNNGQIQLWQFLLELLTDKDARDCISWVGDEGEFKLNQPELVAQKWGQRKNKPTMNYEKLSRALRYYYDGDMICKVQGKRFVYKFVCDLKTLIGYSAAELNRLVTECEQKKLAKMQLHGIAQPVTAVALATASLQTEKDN
# In short: as §1
# ERG = biological target: T4, ERG (Homo sapiens, UniProt P11308 1-479); settings: protein: recombinant; tags: N-terminal GST; dsDNA, one strand shown
# T4 sequence: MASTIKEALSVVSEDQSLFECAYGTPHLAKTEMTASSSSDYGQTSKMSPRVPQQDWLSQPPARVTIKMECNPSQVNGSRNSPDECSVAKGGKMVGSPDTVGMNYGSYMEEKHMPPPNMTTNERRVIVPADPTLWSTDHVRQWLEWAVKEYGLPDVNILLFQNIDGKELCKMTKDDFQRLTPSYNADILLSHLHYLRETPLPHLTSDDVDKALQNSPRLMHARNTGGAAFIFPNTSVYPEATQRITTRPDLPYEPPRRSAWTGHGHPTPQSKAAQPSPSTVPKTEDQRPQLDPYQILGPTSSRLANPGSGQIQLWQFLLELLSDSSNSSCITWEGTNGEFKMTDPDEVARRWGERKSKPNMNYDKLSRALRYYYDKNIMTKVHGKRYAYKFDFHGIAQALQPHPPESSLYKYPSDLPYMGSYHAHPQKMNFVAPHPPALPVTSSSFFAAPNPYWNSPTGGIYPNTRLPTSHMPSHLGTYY
# In short: as §1
# ELF1 = ELF1 (Homo sapiens, UniProt P32519 1-619); settings: protein: recombinant; tags: N-terminal GST; dsDNA, one strand shown
# In short: as §1
# EHF = biological target: T5, EHF (Homo sapiens, UniProt Q9NZC4 1-300); settings: protein: recombinant; tags: N-terminal GST; dsDNA, one strand shown
# T5 sequence: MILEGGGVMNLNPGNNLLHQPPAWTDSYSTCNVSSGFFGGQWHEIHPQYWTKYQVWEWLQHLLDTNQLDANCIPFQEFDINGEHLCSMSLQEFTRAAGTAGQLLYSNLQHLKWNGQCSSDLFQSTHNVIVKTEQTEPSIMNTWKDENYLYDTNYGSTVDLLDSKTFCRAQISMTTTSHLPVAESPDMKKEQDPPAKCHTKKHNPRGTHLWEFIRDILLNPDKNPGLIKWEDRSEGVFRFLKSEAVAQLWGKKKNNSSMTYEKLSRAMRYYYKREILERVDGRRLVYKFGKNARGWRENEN
# In short: as §1
# SPI1 = SPI1 (Homo sapiens, UniProt P17947 1-270); settings: protein: recombinant; tags: N-terminal GST; dsDNA, one strand shown
# In short: as §1
# SPIB = SPIB (Homo sapiens, UniProt Q01892 1-262); settings: protein: recombinant; tags: N-terminal GST; dsDNA, one strand shown
# In short: as §1
# ELK3 = biological target: T6, ELK3 (Homo sapiens, UniProt P41970 1-407); settings: protein: recombinant; tags: N-terminal GST; dsDNA, one strand shown
# T6 sequence: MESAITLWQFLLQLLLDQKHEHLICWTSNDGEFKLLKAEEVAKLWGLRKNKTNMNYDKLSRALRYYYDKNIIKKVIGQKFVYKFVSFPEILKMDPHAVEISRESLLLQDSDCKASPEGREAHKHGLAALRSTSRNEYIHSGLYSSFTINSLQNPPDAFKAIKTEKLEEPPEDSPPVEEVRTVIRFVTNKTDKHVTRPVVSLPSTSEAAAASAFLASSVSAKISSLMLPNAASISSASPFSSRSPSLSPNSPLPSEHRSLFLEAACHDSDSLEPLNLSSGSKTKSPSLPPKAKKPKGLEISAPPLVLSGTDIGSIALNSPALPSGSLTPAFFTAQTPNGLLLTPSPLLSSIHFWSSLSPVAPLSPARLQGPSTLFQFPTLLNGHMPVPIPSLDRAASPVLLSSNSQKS
# In short: as §1
# FEV = biological target: T7, FEV (Homo sapiens, UniProt Q99581 1-238); settings: protein: recombinant; tags: N-terminal GST; dsDNA, one strand shown
# T7 sequence: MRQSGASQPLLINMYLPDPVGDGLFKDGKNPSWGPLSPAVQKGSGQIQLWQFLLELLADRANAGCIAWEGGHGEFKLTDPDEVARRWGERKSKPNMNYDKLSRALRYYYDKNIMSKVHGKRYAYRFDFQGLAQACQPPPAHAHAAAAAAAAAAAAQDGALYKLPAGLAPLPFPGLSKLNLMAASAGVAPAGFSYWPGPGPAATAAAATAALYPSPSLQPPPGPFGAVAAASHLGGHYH
# In short: as §1
# ETV5 = ETV5 (Homo sapiens, UniProt P41161 1-510); settings: protein: recombinant; tags: N-terminal GST; dsDNA, one strand shown
# In short: as §1
# HSF1 = HSF1 (Homo sapiens, UniProt Q00613 1-529); settings: protein: recombinant; tags: N-terminal GST; chain copies: 3; dsDNA, one strand shown
# In short: as §1
# SPIC = biological target: T8, SPIC (Homo sapiens, UniProt Q8N5J4 1-248); settings: protein: recombinant; tags: N-terminal GST; dsDNA, one strand shown
# T8 sequence: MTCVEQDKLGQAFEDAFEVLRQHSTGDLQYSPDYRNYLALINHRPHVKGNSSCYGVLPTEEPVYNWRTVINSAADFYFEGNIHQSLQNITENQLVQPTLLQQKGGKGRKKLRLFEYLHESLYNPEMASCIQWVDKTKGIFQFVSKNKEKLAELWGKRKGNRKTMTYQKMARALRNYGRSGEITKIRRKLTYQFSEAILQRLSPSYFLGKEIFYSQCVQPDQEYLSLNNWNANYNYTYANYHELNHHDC
# In short: as §1
# ELF4 = ELF4 (Homo sapiens, UniProt Q99607 1-663); settings: protein: recombinant; tags: N-terminal GST; dsDNA, one strand shown
# In short: as §1
# ELK4 = biological target: T9, ELK4 (Homo sapiens, UniProt P28324-2 1-405); settings: protein: recombinant; tags: N-terminal GST; dsDNA, one strand shown
# T9 sequence: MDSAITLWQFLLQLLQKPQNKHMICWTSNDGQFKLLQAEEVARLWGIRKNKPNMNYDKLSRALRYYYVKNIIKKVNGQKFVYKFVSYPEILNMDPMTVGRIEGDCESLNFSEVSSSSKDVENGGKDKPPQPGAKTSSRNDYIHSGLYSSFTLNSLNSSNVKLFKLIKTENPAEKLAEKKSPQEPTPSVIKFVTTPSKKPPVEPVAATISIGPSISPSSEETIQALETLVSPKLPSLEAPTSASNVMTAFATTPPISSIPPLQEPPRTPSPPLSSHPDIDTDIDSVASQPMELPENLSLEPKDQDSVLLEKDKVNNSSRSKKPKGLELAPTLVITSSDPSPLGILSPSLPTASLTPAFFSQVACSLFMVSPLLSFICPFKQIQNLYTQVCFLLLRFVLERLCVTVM
# In short: as §1
# ETV2 = biological target: T10, ETV2 (Homo sapiens, UniProt O00321 1-342); settings: protein: recombinant; tags: N-terminal GST; dsDNA, one strand shown
# T10 sequence: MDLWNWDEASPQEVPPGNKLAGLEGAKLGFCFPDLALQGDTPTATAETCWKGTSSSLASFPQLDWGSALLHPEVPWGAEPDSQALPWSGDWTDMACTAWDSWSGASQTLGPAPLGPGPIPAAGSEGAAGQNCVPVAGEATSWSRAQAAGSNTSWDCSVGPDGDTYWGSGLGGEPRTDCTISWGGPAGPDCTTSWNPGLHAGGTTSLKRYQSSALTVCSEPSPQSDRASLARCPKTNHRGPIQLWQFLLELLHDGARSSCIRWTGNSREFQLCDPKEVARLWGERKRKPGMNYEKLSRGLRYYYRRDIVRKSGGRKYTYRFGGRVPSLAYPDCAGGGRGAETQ
# In short: as §1
# ELF3 = biological target: T11, ELF3 (Homo sapiens, UniProt P78545 1-371); settings: protein: recombinant; tags: N-terminal GST; dsDNA, one strand shown
# T11 sequence: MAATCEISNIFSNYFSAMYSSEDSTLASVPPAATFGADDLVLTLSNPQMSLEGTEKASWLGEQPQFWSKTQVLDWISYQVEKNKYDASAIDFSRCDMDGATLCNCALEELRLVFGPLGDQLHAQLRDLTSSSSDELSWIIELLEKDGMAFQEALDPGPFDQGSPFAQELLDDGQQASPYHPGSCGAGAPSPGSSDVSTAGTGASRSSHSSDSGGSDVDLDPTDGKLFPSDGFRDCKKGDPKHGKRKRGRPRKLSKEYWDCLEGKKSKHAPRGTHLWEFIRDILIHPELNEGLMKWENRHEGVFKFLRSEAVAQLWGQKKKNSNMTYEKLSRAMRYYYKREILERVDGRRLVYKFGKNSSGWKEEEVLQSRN
# In short: as §1
# CRX = CRX (Homo sapiens, UniProt O43186 1-299); settings: protein: recombinant; tags: N-terminal GST; dsDNA, one strand shown
# In short: as §1
# ETV1 = ETV1 (Homo sapiens, UniProt P50549 1-477); settings: protein: recombinant; tags: N-terminal GST; dsDNA, one strand shown
# In short: as §1
# Chain of ELF1 (P32519 whole entry): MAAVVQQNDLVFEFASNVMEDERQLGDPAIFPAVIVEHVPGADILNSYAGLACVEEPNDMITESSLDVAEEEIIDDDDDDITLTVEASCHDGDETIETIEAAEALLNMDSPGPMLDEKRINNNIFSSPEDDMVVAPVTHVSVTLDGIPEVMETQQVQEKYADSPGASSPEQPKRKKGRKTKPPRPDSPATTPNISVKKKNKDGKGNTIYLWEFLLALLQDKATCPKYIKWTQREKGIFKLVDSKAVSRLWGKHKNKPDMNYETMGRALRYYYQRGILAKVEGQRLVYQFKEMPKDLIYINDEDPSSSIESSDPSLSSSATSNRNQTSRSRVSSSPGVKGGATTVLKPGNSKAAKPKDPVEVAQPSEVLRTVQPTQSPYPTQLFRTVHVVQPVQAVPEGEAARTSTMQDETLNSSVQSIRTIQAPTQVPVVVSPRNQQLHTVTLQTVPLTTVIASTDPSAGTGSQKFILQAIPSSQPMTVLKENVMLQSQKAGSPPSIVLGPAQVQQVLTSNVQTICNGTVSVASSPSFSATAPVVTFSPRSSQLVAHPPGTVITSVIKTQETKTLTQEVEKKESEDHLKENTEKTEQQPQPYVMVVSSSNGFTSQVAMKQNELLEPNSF
# Chain of CRX (O43186 whole entry): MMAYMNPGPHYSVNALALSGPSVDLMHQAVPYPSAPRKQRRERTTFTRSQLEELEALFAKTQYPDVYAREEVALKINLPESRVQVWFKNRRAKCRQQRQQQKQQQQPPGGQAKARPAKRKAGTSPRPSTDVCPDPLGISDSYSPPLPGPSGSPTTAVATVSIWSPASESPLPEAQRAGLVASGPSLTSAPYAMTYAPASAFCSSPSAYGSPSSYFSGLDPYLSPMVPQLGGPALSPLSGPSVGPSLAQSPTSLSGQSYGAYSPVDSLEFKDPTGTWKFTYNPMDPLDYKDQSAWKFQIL
# Chain of ETV1 (P50549 whole entry): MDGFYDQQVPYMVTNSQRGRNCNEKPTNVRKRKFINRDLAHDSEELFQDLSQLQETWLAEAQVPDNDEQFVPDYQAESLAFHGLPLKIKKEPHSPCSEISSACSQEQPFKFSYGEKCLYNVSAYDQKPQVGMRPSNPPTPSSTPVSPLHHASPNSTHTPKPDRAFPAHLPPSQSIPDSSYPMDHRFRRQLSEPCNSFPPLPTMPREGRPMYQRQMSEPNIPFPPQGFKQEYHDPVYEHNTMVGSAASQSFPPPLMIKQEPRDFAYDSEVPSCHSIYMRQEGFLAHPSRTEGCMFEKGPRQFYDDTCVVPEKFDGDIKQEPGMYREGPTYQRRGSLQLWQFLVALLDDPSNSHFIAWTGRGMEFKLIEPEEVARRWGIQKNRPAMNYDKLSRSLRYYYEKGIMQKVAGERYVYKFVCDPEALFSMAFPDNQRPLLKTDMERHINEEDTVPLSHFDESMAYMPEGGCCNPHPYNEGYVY
# Chain of ELF4 (Q99607 whole entry): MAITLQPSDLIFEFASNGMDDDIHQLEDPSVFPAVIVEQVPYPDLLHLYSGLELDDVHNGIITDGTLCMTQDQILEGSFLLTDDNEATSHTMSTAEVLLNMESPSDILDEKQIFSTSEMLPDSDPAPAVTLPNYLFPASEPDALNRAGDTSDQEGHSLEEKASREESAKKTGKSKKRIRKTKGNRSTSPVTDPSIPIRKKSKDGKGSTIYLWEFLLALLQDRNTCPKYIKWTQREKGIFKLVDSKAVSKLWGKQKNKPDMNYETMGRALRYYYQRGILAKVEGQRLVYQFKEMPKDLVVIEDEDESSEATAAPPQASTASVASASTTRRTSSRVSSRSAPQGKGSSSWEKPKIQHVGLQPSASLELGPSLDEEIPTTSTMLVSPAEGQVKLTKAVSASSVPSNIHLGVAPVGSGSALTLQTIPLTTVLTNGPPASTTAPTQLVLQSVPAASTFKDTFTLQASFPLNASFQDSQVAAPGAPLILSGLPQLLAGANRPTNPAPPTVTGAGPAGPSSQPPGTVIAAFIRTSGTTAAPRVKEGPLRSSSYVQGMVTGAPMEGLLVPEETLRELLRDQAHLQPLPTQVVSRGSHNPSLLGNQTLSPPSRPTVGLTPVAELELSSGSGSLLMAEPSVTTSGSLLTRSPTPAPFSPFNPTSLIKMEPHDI
# Chain of HSF1 (Q00613 whole entry): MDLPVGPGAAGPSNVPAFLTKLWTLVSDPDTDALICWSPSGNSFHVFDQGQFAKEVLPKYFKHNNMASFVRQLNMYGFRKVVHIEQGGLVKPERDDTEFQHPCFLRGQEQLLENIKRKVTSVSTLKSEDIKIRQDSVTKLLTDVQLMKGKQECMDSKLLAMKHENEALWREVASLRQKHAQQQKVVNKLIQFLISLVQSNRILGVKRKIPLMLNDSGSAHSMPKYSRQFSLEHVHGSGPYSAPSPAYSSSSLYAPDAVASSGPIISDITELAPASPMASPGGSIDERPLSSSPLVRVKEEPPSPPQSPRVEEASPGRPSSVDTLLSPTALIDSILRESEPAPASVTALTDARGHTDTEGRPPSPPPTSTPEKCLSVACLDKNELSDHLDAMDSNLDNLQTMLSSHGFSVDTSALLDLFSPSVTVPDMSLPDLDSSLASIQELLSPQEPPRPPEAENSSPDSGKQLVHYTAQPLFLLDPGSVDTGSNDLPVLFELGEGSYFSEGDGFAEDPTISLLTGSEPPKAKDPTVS
# Chain of SPIB (Q01892 whole entry): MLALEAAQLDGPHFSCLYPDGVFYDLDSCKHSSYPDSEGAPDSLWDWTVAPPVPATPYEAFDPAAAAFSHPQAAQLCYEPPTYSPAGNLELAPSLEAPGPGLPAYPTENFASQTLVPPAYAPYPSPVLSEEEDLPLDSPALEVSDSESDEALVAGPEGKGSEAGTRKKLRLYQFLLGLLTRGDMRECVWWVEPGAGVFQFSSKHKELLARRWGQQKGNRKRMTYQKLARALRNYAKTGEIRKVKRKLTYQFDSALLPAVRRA
# Chain of ETV5 (P41161 whole entry): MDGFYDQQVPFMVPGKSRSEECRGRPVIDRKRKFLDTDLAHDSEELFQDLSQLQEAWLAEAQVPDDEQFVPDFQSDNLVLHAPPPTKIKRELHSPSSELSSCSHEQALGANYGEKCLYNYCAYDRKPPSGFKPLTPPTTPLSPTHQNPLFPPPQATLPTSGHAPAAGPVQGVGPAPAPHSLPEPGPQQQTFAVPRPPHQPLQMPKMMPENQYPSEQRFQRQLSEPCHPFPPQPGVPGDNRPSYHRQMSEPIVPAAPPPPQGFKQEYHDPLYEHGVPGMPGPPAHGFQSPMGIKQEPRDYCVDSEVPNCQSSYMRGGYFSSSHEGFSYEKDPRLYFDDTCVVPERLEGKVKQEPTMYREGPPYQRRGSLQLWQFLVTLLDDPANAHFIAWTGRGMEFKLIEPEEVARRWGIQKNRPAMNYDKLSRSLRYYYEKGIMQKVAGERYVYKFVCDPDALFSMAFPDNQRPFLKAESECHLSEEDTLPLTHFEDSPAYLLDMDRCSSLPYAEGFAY
sequence,measurement,setting,value
CACTTA,binding signal,FLI1,"1.17 fold enrichment (6-mer frequency, TF over GST control)"
same,binding signal,ELK1,"1.24 fold enrichment (6-mer frequency, TF over GST control)"
same,binding signal,GABPA,"1.25 fold enrichment (6-mer frequency, TF over GST control)"
same,binding signal,ERG,"1.22 fold enrichment (6-mer frequency, TF over GST control)"
same,binding signal,ELF1,"1.27 fold enrichment (6-mer frequency, TF over GST control)"
same,binding signal,EHF,"1.18 fold enrichment (6-mer frequency, TF over GST control)"
same,binding signal,SPI1,"1.21 fold enrichment (6-mer frequency, TF over GST control)"
same,binding signal,SPIB,"1.19 fold enrichment (6-mer frequency, TF over GST control)"
same,binding signal,ELK3,"1.2 fold enrichment (6-mer frequency, TF over GST control)"
same,binding signal,FEV,"1.19 fold enrichment (6-mer frequency, TF over GST control)"
same,binding signal,ETV5,"1.2 fold enrichment (6-mer frequency, TF over GST control)"
same,binding signal,HSF1,"1.26 fold enrichment (6-mer frequency, TF over GST control)"
same,binding signal,SPIC,"1.08 fold enrichment (6-mer frequency, TF over GST control)"
same,binding signal,ELF4,"1.19 fold enrichment (6-mer frequency, TF over GST control)"
same,binding signal,ELK4,"1.13 fold enrichment (6-mer frequency, TF over GST control)"
same,binding signal,ETV2,"1.21 fold enrichment (6-mer frequency, TF over GST control)"
same,binding signal,ELF3,"1.24 fold enrichment (6-mer frequency, TF over GST control)"
same,binding signal,CRX,"1.62 fold enrichment (6-mer frequency, TF over GST control)"
same,binding signal,ETV1,"1.25 fold enrichment (6-mer frequency, TF over GST control)"
